Bioassay records deposited in PubChem BioAssay by National Center for Advancing Translational Sciences (NCATS).
This is a sample that favours compounds with a hit; in the whole collection about 0.36% have one here.
TRb SRC2 PPI = qHTS for Inhibitors of the Interaction of Thyroid Hormone Receptor and Steroid Receptor Coregulator 2; Thyroid hormone receptor beta (Homo sapiens), P10828; AID 1469, 2008; TRbeta-SRC2 peptide binding, fluorescence polarization; receptor liganded with 1 µM T3; hit rate 0.065% among 280,000; Potency, µM (highest dose often 106 µM), for the others: top-dose activity change, negative = inhibition, hits mostly inhibitors; active = well fitted inhibition curve with a large enough effect; inconclusive = small, poorly fitted or top-dose-only effect, or effect the other way;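 also: potency is read from the fitted curve at half-maximal effect; plate controls were bound peptide for no effect and peptide without receptor for full effect; nearly all actives have a fitted effect of over 50% in size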
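Each compound concentration gave % activity, normalized to unbound and bound Texas Red SRC2 controls, from polarization read after 5 hr ambient incubation with T3-loaded human TRb LBD.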
CXXC DNA block = qHTS Fluorescence Polarization Assay for Inhibitors of MLL CXXC domain - DNA interaction | Histone-lysine N-methyltransferase 2A (Homo sapiens), Q03164 | MLL-CXXC / FITC-HOXA9 DNA fluorescence polarization | Potency, µM (series often up to 115 µM), inactives show top-dose activity change, negative = inhibition, usual class: inhibitors | hit rate 0.037% among 290,000; active = well fitted inhibition curve with a large enough effect in the polarisation, with a control signal flat, not every such curve was filed as active; inconclusive = small, poorly fitted or top-dose-only effect, or effect the other way, or a change in a side signal; inactive = no such curve, though single readings can be large or run the other way; the % refers to the polarisation; also: potency is read from the fitted curve at half-maximal effect
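Purified MLL-CXXC (added from a 7 uM solution) was preincubated 5 min at ambient with pinned compounds in 50 mM Tris-HCl pH 7.5, 50 mM NaCl, 1 mM DTT, 0.05% BSA. Fluorescein-labeled HOX-A9 DNA (50 nM solution) followed, 30 min, then polarization read.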
Menin-MLL TR inh = qHTS Assay for Inhibitors Targeting the Menin-MLL Interaction in MLL Related Leukemias: Competition With Texas Red Labeled MLL-derived Mutant Peptide | O00255 | Menin + Texas Red MLL mutant peptide, fluorescence polarization | Potency, µM (titrated, usually from 61.6 µM), for the others: top-dose FP activity change, negative = inhibition, actives largely listed as inhibitors | hit rate 0.23% among 270,000 | AID 1768, 2009; active = well fitted inhibition curve with a large enough effect in the polarisation, with a control signal flat, not every such curve was filed as active; inconclusive = small, poorly fitted or top-dose-only effect, or effect the other way, or a change in a side signal; inactive = no such curve, though single readings can be large or run the other way; the % refers to the polarisation; also: potency is read from the fitted curve at half-maximal effect; % of control where 0% means no effect
Target sequence (O00255 whole entry, looked up): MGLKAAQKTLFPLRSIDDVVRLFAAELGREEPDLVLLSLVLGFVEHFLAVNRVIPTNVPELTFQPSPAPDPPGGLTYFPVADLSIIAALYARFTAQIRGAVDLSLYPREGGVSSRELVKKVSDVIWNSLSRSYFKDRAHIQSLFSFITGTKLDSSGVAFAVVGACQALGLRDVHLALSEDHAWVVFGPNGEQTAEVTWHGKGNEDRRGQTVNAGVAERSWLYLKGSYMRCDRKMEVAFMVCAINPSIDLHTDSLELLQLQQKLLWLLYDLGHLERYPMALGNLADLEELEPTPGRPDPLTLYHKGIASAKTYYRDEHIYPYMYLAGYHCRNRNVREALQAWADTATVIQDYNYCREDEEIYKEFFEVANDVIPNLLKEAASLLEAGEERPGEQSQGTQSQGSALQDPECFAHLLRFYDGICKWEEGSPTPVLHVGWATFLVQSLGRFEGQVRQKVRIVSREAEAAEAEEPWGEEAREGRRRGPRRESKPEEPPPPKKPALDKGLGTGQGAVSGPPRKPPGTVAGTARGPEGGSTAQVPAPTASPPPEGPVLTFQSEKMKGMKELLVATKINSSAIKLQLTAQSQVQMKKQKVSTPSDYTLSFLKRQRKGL
TR SRC2 fluor cs = Total Fluorescence Counterscreen for Inhibitors of the Interaction of Thyroid Hormone Receptor and Steroid Receptor Coregulator 2. TRb/SRC2 Texas Red total fluorescence interference. Potency, µM (titrated, usually from 106 µM), for the others: at the top dose fluorescence change, negative = quenching. hit rate 0.29% among 280,000. AID 1479, 2009; active = well fitted curve in either direction with a large enough effect; inconclusive = small, poorly fitted or top-dose-only effect; also: potency is read from the fitted curve at half-maximal effect; % is scaled to controls: 0 for no effect and ±100 for the full control effect
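Human TRβ ligand-binding domain (0.6 uM) and Texas Red SRC2 peptide (20 nM) in Tris buffer with 1 uM T3 and 5% DMSO were incubated with pinned compound for 5 hr at ambient temperature. Total fluorescence was computed as S + 2P (555/632 nm).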
Menin MLL FP FL = qHTS Assay for Inhibitors Targeting the Menin-MLL Interaction in MLL Related Leukemias: Competition With Fluorescein Labeled MLL-derived Peptide; Fluorescence polarization, fluorescein-MLL peptide displacement from menin; FP activity change, % at 61.4 µM; 290,000 tested, under 10 active; active = well fitted curve in the direction sought with a large enough effect in the polarisation, not every such curve was filed as active; inconclusive = small, poorly fitted or top-dose-only effect, or effect the other way, or a change in a side signal; inactive = no such curve, though single readings can be large or run the other way; the % refers to the polarisation; also: % of control where 0% means no effect
Numbers without * were called inactive; u = inconclusive; x = not tested or not shown; ! = not active in a repeat; [ ] = another dose, or the depositor's remark.

SMILES | TRb SRC2 PPI | CXXC DNA block | Menin-MLL TR inh | TR SRC2 fluor cs | Menin MLL FP FL
O=C(NCCc1ccccc1)c1ccc2nc(-c3ccco3)c(-c3ccco3)nc2c1 | 9.2% | u | u | 28.2µM*[quencher] | 58.8
O=C(NCc1ccccc1)c1nc(-c2ccc(Cl)cc2)n2c1CCCCC2 | -3.7% | x | x | 20µM*[quencher] | x
CCOC(=O)c1ccccc1NC(=O)N1CCOc2ccc(Cl)cc21 | -6.7% | x | x | 4.47µM*[quencher] | x
N#Cc1cccc(-c2nc3cnc(Nc4ccccc4)nc3n(C[C@H]3CCCO3)c2=O)c1 | x | x | 28.2µM* | x | u
CCCCCCCCCCCCCO | 4.3%[201 µM] | x | x | -1.3%[201 µM] | x
CC(=O)c1c(C(C)=O)c(C)n(-c2ccc(N)c(C)c2)c1C | 22.4µM* | 7.0% | x | 44.7µM*[fluorescent] | -1.3
CC(C)n1cc(/C=C2/SC(=O)N(CC(=O)Nc3ccc4c(c3)OCO4)C2=O)c2ccccc21 | -6.2% | 14.1% | 7.94µM* | -3.3% | 2.2
CCOc1ccc(NC(=O)N2CCC(CN3CCc4ccccc4C3)CC2)cc1 | 5.3% | x | x | 1.6% | x
CC(C)CC(C)(O)C#CC(C)(O)CC(C)C (configuration not stated) | 2.4%[201 µM] | x | x | -1.9%[201 µM] | x
O=c1c2cc3c(cc2nc2sc(Nc4ccc(F)cc4F)nn12)OCO3 | 3.7% | x | x | -1.0% | x
COC(=O)c1ccc2c(c1)C(C)(C)C(/C=C/c1ccccc1O)=[N+]2C | 20µM* | 19.8% | u | 20µM*[fluorescent] | 8.4
O=C(Cl)c1cc(Cl)cc(Cl)c1 | 4.7%[201 µM] | x | x | -1.1%[201 µM] | x
O=C(Nc1cccc2c1CCCC2)N1CCOc2ccc(Cl)cc21 | -1.0% | x | x | -4.7% | x
CCOc1ccc(NC(=O)N2CCC(CN3CCC(C)CC3)CC2)cc1 | -18.7% | x | x | 100µM*[quencher] | x
CSc1nnc(NC(=O)c2nc(S(=O)(=O)Cc3cccc(C)c3)ncc2Cl)s1 | x | -9.7% | x | x | x
O=C(c1ccc(Cl)cc1)c1ccc(Cl)cc1 | -0.3%[201 µM] | x | x | -0.7%[201 µM] | x
COCC(=O)N1CCC2(CCCN(C(=O)Nc3ccc(OC)cc3)C2)CC1 | x | x | -20.6% | x | 0.6
CCCCCCCCCCCCCCCCCCN | 3.8%[201 µM] | x | x | 0.8%[201 µM] | x
Cc1nc2ccccc2oc1=O | 2.1% | x | -0.8% | -3.3% | -1.7
COc1ccc2cc(C#N)c(SCC(=O)NNC(=O)Cc3ccccc3)nc2c1 | -1.2% | 4.3% | 11.2µM* | -1.2% | 5.3
O=C(COC(=O)C1CC(O)CN1S(=O)(=O)c1ccc(Cl)cc1)c1ccccc1 (configuration not stated) | -15.5% | -6.5% | 5.3% | 0.112µM*[quencher] | 1.0
Nc1nonc1-c1nc2ccccc2n1CC(=O)N/N=C\c1ccc(-c2ccc(Cl)cc2)o1 | -11.6% | 49.2% | 10µM* | 4.4% | 11.0
CCn1c(=O)c(=O)[nH]c2cc(C(=O)N3CCN(c4ccccc4F)CC3)ccc21 | 14.1% | 0.2% | u | 44.7µM*[fluorescent] | 2.9
CC1CN(C(=O)CCC(=O)NCc2ccccc2)c2ccccc2S1 (configuration not stated) | x | x | 1.4% | x | -6.7
Cc1nc2nc(NC(=O)CC(C)C)[nH]n2c(=O)c1Cc1ccccc1 | -1.6% | x | x | 1.5% | x
SMILES | TRb SRC2 PPI | CXXC DNA block | Menin-MLL TR inh | TR SRC2 fluor cs | Menin MLL FP FL
O=C1CCCC2=C1Sc1ccc(Cl)cc1N2 | -0.9% | u | x | -4.0% | u
COc1ccc(OC)c2sc(NC(=O)c3ccc(S(=O)(=O)N4CCOCC4)cc3)nc12 | 3.8% | 9.7% | 17.8µM* | -0.6% | -0.4
Cc1ccccc1C1CC(=O)Oc2cc(O)ccc21 (configuration not stated) | u | x | u | 100µM*[fluorescent] | u
COc1ccc(-c2cc(C(=O)Nc3c(C(=O)c4ccc(C)c(F)c4)oc4ccccc34)no2)cc1 | -3.6% | x | x | 1.7% | x
COc1cccc2c(=S)c(CCC(C)=O)c(C)[nH]c12 | -16.6%[53 µM] | 4.4% | 11.2% | 2.82µM*[quencher] | u
O=C(O)CCCNc1cc(N2CCN(C3CCCCC3)CC2)c2noc3c2c1C(=O)c1ccccc1-3 | -21.9% | x | x | 39.8µM*[fluorescent] | x
CC(C)CCOc1ccc(C2N=C(N)Nc3nc4ccccc4n32)cc1 (configuration not stated) | -16.1% | x | x | 39.8µM*[quencher] | x
CCc1ccccc1NS(=O)(=O)c1ccc(-c2coc(C)n2)cc1 | -19.6% | x | x | 11.2µM*[quencher] | x
CCCSCCCNC(=O)C1CCN(C(=O)c2cc3sccc3n2C)CC1 | -8.8% | x | x | 31.6µM*[quencher] | x
Nc1ccc2nc(-c3ccc(-c4nc5ccc(N)cc5[nH]4)cc3)[nH]c2c1 | x | 6.0% | u | x | 9.4
O=C1C(SCCO)=C(SCCO)C(=O)c2ccccc21 | u | 31.0% | x | 14.1µM*![quencher] | x
O=C(Nc1cccc(F)c1)N1CCCC2(CCN(S(=O)(=O)c3ccccc3)CC2)C1 | x | x | 8.6% | x | -4.0
CC1CN(C(=O)CCC(=O)NCc2cccc(Cl)c2)c2ccccc2S1 (configuration not stated) | -13.0% | x | x | 28.2µM*[quencher] | x
COc1cc(C2N=C(N)Nc3nc4ccccc4n32)ccc1OCCC(C)C (configuration not stated) | -7.7% | x | x | -23.9% | x
Cc1ccccc1N=C/C=C1\N(C)c2ccccc2C1(C)C | u | 9.5% | x | 44.7µM*[fluorescent] | 9.9
Cc1oc2ncn(C)c(=O)c2c1C(=O)NC(C)c1ccccc1 (configuration not stated) | -29.5% | x | x | 0.282µM*[quencher] | x
CCCn1c2ccccc2c2cnn(CC(=O)Nc3cc(C)c(Cl)cc3OC)c(=O)c21 | -3.9% | x | x | 20µM*[quencher] | x
c1ccc(CCNc2ccnc3cc4ccccc4cc23)cc1 | 2.3% | u | 22.4µM* | -5.3% | -21.1
Cc1ccc(NC(=O)Cn2nnc(C(=O)NCCc3ccccc3)c2N)cc1 | -4.5% | x | x | -2.3% | x
Cc1nn(C)c2c1c(C(F)(F)F)cc(=O)n2C(C)C(=O)NCc1ccccc1Cl (configuration not stated) | -20.9% | x | x | 316µM*[quencher] | x
CCOc1ccc(CNC(=O)c2cnc3sc(N4CCOCC4)nn3c2=O)cc1OC | u | x | x | 1995µM*[quencher] | x
Cc1cc(N)ccc1-n1c(C)ccc1C | 7.94µM* | 9.4% | u | 12.6µM*[fluorescent] | 1.0
NS(=O)(=O)c1ccc(NC(=O)c2c(F)cccc2Cl)cc1 | -5.1% | -1.9% | x | -0.2% | 1.7
CCC(C)(C)C1CCC(O)CC1 (configuration not stated) | 1.3%[201 µM] | x | x | 1.2%[201 µM] | x
O=C(c1ccc(CS(=O)(=O)c2c(Cl)cccc2Cl)o1)N1CCN(c2ccccc2)CC1 | -24.1% | x | x | 6.31µM*[quencher] | x
C[N+]1=C(/C=C/Nc2ccccc2Cl)C(C)(C)c2ccccc21 | u | 11.1% | u | 44.7µM*[fluorescent] | 3.9
CCN(C(=O)Cn1cnc2onc(-c3ccc(F)cc3)c2c1=O)c1ccc(OC)cc1 | -6.6% | x | x | -6.1% | x
